Structures are written as SMILES.

For this test, the target named is Neurogenic locus notch homolog protein 3 (Homo sapiens) (UniProt Q9UM47). Nature of the test: NOTCH3 binders on small-molecule microarray, primary screen, biochemical, 635/667 nm fluorescence (AID 1096). The note with it: NOTCH3 binding, 635 nm fluorescence, higher = more signal.
Sequence of Neurogenic locus notch homolog protein 3 (Homo sapiens) (Q9UM47 whole entry, looked up): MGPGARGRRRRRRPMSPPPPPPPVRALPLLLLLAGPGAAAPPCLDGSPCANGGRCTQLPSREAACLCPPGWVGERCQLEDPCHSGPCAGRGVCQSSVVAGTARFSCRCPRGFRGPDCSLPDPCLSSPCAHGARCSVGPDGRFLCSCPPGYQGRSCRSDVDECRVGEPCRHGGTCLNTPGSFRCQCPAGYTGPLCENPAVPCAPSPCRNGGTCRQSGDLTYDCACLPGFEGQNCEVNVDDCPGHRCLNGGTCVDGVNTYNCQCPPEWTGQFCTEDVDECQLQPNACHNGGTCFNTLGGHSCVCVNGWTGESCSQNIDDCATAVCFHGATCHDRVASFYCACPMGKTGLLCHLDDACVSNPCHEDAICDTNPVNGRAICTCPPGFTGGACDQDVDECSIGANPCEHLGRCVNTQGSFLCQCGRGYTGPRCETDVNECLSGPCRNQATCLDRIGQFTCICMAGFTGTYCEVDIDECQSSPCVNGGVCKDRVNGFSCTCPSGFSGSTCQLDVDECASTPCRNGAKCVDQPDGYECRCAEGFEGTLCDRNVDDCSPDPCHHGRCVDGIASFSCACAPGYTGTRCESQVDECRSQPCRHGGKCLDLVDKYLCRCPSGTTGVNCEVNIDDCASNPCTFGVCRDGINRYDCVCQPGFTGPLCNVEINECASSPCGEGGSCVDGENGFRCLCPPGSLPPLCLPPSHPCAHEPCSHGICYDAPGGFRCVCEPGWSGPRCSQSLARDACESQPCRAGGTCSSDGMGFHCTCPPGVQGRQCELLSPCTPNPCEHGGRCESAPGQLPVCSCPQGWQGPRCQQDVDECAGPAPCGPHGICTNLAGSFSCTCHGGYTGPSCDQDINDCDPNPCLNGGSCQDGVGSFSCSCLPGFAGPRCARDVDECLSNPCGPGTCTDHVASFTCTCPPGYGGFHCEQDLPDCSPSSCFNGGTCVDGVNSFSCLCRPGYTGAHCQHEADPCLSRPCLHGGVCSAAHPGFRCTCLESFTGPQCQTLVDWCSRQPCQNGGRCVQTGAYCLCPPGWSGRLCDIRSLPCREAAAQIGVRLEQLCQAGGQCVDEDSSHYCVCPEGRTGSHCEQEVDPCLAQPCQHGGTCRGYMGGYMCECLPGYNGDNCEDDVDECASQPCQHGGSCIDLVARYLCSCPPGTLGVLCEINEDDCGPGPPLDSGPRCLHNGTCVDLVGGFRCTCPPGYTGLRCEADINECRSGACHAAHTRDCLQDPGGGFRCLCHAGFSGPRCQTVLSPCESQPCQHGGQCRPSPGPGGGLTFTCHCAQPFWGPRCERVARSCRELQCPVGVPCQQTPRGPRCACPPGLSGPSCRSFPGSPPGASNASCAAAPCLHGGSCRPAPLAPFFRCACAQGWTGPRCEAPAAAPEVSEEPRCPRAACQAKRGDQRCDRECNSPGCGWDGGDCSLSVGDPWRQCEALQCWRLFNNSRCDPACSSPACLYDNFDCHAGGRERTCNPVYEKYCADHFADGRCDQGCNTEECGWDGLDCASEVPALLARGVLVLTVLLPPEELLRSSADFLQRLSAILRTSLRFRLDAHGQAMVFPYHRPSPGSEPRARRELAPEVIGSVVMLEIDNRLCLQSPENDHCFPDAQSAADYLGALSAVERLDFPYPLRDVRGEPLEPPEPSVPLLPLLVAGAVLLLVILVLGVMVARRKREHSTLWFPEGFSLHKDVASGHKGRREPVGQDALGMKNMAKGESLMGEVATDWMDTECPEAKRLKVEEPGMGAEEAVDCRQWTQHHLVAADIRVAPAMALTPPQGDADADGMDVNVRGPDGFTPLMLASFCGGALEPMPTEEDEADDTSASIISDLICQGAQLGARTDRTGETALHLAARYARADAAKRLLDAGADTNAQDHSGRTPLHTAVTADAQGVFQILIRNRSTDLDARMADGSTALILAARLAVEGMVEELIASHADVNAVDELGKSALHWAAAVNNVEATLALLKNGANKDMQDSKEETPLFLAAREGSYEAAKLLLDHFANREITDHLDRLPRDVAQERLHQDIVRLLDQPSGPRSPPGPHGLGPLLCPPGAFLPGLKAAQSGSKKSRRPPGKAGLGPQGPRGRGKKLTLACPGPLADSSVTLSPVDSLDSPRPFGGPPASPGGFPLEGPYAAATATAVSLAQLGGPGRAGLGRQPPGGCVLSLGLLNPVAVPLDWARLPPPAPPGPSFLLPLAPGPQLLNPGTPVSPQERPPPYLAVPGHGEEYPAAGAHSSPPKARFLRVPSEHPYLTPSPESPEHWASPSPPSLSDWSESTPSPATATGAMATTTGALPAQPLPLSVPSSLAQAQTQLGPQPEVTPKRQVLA
`COC(=O)C(CC#Cc1ccc2c(c1)[C@]1(C(=O)N2)[C@H](c2ccccc2OCCO)N2[C@H](c3ccccc3)[C@H](c3ccccc3)OC(=O)[C@H]2[C@@H]1C(=O)N1CCN(c2ncccn2)CC1)C(=O)OC` came in with a composite z-score of 1.09.

In turn, `COC(=O)[C@@]1(Cc2ccc(F)cc2)[C@H]2c3cc(C(=O)N(C)C)n(Cc4ccc(C(F)(F)F)nc4)c3C[C@H]2CN1C(=O)c1ccccc1` registered a composite z-score of 1.02.

As to `COCCCNC(=O)[C@]1(Cc2ccccc2CN=[N+]=[N-])N=C(c2ccc(OCCCO)cc2)O[C@@H]1c1ccccc1N=[N+]=[N-]`, the composite z-score is -0.217.

With `[N-]=[N+]=Nc1ccccc1C[C@]1(C(N)=O)COC(c2ccc(OCCCO)cc2)=N1`, the composite z-score was -0.0154.

In the case of `COc1cc(Cc2cc3c(c(-c4ccccc4)n2)[Si](C(C)C)(C(C)C)OC3)cc(OC)c1OC`, the composite z-score is -0.108.

Take `COC(=O)C[C@H]1O[C@]2(C(=O)N(C)c3ccccc32)[C@@H](C)[C@@H]1[Si](C)(C)c1ccccc1`: the composite z-score stood at 1.08.

With `C=CC[C@H](O)c1ccc(O)c(F)c1`, the composite z-score was -0.579.

For `COc1ccc(CCNC(=O)[C@@H]2c3ccccc3C(=O)N(C(C)C)[C@H]2c2ccc(CO)cc2)cc1`, the composite z-score is -2.01.

In the case of `COC(=O)[C@@]1(Cc2ccc(F)cc2)[C@H]2c3cc(C(=O)N(C)C)n(CCF)c3C[C@H]2CN1C(=O)c1ccccc1`, the composite z-score is -0.0282.

On to `Cc1ccc(N2C(=O)c3ccccc3[C@@H](C(=O)NCCN3CCOCC3)[C@@H]2c2ccc(CO)cc2)nc1`, for which the composite z-score came out at 0.248.

`O=C/C=C/c1ccc(-c2ccccc2)cc1`: the composite z-score is -0.586.

Compound `CC[C@@H](O[Si](C#C[Si](C(C)C)(C(C)C)C(C)C)(C(C)C)C(C)C)c1cn([C@H](C)c2ccccc2)nn1` came in with a composite z-score of 0.785.

`CCOC(=O)C1=CCC(c2cccn2C(=O)OC(C)(C)C)N(S(=O)(=O)c2ccc(C)cc2)C1` (stereo not given) gave a composite z-score of 1.

Consider `CC[C@@H]1C=C(C(=O)O)[C@H](c2cccc(Cl)c2)N1S(=O)(=O)c1ccc(C)cc1`, for which the composite z-score is -0.118.

Compound `O=C1O[C@H](c2ccccc2)[C@H](c2ccccc2)N2[C@H]1[C@@H](C(=O)O)[C@]1(C(=O)Nc3ccccc31)[C@H]2c1ccc(OCCO)cc1` yielded a composite z-score of 0.33.

Take `COc1ccc(NN2C(C(O)c3ccc(F)cc3)C=CC3C(=O)N(C4CCCCC4)C(=O)C32)cc1` (stereo not given): the composite z-score is 1.07.

In the case of `C=CCNC(=O)[C@@H]1[C@H]2C(=O)O[C@H](c3ccccc3)[C@H](c3ccccc3)N2[C@H](c2ccc(OCCO)cc2)[C@@]12C(=O)Nc1ccc(C#CCNC(N)=O)cc12`, the composite z-score amounted to 0.266.

Consider `CCCCN1CC=CC23O[C@@H]4C=CCCOC(=O)C4[C@H]2C(=O)N(CCO)[C@@H]3C1=O` (stereo not given in full), for which the composite z-score was -0.414.

`CN1C(=O)C2C=CC(C(O)c3ccc([N+](=O)[O-])cc3)N(Nc3ccccc3)C2C1=O` (stereo not given) came in with a composite z-score of 1.03.

On to `CC(C)[Si]1(C(C)C)OCc2cc(-c3ccc(-c4ccc(Cl)c(Cl)c4)o3)nc(-c3ccc(Oc4ccccc4)cc3)c21`, for which the composite z-score is -1.57.

`C=C1C(=O)C=C2CN(C(=O)c3ccccc3)[C@@](Cc3ccc(F)cc3)(C(=O)OC)[C@@H]12` returned a composite z-score of 1.05.

Take `CN(C)C(=O)[C@]1(CCS(=O)(=O)c2ccccc2)N=C(c2ccc(OCCCO)cc2)O[C@@H]1c1ccccc1CN=[N+]=[N-]`: the composite z-score came to 1.09.

On to `CN1C2C=C(c3ccc(CO)cc3)C(C3C(=O)N(C(N)=O)C(=O)C32)C1C1CC1` (stereo not given), for which the composite z-score was -0.607.

For the compound `CCCNC(=O)[C@@]1(Sc2ccc(C)cc2)CC(=O)N(Cc2cc(C(F)(F)F)cc(C(F)(F)F)c2)[C@@H]1c1ccc(CO)cc1`, the composite z-score is -0.542.

As to `COCCOC(=O)N1C(=O)[C@@]2(c3cc(C#CC4(O)CCCCCC4)ccc31)[C@H](C(N)=O)[C@H]1C(=O)O[C@H](c3ccccc3)[C@H](c3ccccc3)N1[C@@H]2c1ccc(OCCO)cc1`, the composite z-score stood at 1.09.

For the compound `CC(C)C[C@@H]1NC(=O)[C@@H]2C[C@H](C(=O)NCCCCCNC(=O)CS)[C@H](c3ccc(O)cc3)N2C1=O`, the composite z-score is 0.313.

In turn, `Cc1ccc(S(=O)(=O)N2[C@@H](c3ccccc3)C(C(=O)O)=CC[C@H]2c2ccc(F)cc2)cc1` showed a composite z-score of 0.76.

Consider `CCCCCN1CC=CC23O[C@@H]4/C=C\CCCOC(=O)C4[C@H]2C(=O)N(CCO)[C@@H]3C1=O` (stereo not given in full), for which the composite z-score is -0.285.

On to `C=C(C(=O)CC[C@@H](OC(=O)c1cccnc1)c1cccc(OCCO)c1)C(C)C`, for which the composite z-score amounted to 0.144.

Compound `O=C1C2C=CC(C(O)C3CC=CCC3)N(Nc3ccc([N+](=O)[O-])cc3)C2C(=O)N1c1ccccc1` (stereo not given) came in with a composite z-score of 1.06.

Turning to `CCCCC(=C=CC[C@@H](O)c1ccccc1OCCO)C[C@@H](O)c1ccccn1`, the composite z-score is 0.311.

As to `COC(=O)[C@]1(Cc2ccccc2CN=[N+]=[N-])N=C(c2ccc(OCCCO)cc2)O[C@@H]1c1ccccc1N=[N+]=[N-]`, the composite z-score is -0.122.

Regarding `COCCOC(=O)N1C(=O)[C@@]2(c3cc(C#CC4=CCCCC4)ccc31)[C@H](c1ccc(O)cc1)N1[C@H](c3ccccc3)[C@H](c3ccccc3)OC(=O)[C@H]1[C@@H]2C(=O)N1CCc2cc(OC)c(OC)cc2C1`, the composite z-score was 0.399.

With `O=C(c1ccccc1)N1Cc2ccccc2C[C@@]2(N=C(c3ccc(OCCCO)cc3)O[C@H]2c2ccccc2)C1=O`, the composite z-score amounted to 1.09.

As for `C=CC[C@]1(C(=O)NCCN2CCOCC2)N=C(c2ccc(OCCCO)cc2)O[C@H]1c1ccccc1`, the composite z-score was -0.398.
